Laboratory results reported in PubChem BioAssay (NCATS).
Several values for one entry are separate records, joined by “and”; a condition that tells them apart may be missing. Equal entries are not always repeated. Records with an inconclusive call do not appear. Where a structure was tested more than once in an assay, its records may differ in their call. Activity calls are given as the source filed them. Calls come from the whole dose curve; as a rule, active = well fitted inhibition curve with a large enough effect; inconclusive = small, poorly fitted or top-dose-only effect; inactive = no such curve, though single readings can be large or run the other way.

Experiment: Primary qHTS for small molecule stabilizers of the endoplasmic reticulum resident proteome: Secreted ER Calcium Modulated Protein (SERCaMP) assay (AID 1508630)
Details: SH-SY5Y GLuc-SERCaMP (Gaussia luciferase released on ER calcium loss) secretion, thapsigargin, luminescence; series mostly up to 38.4 µM; activity change, negative = inhibition: at the top concentration
Procedure, shortened: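 The SH-SY5Y reporter protocol was run at 3 concentrations up to 38.3 uM (primary) or 11 concentrations (follow-up): 16 h compound, 100 nM thapsigargin for 4 h, then extracellular luciferase luminescence.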
% is set by controls: 0 for no effect and ±100 for the full control effect; potency is the fitted concentration of half-maximal effect.

Structure (SMILES) | activity change, negative = inhibition | Potency
O=C(O)c1cc(=O)c2c(OCC(O)COc3cccc4oc(C(=O)O)cc(=O)c34)cccc2o1 | 48.4% (inactive) | 
O=C(O)c1cn(-c2ccc(F)cc2)c2cc(N3CCNCC3)c(F)cc2c1=O | 39.9% (inactive) | 
CC1=C(C(=O)O)N2C(=O)[C@@H](NC(=O)[C@H](N)C3=CCC=CC3)[C@H]2SC1 |  | inactive
Cc1ccc(C)c(OCCCC(C)(C)C(=O)O)c1 |  | inactive
CCCOc1ccc2nc(NC(=O)OC)[nH]c2c1 |  | inactive
CC1(C)NC(=O)N(c2ccc([N+](=O)[O-])c(C(F)(F)F)c2)C1=O |  | inactive
Cc1cccc(-c2[nH]ncc2-c2ccc3ncccc3n2)n1 | 46.9% (inactive) | 
C=CCc1cc(OC)c(O)c(C(=O)NCCO)c1 |  | inactive
C[C@H](Cc1ccc(O)c(O)c1)[C@@H](C)Cc1ccc(O)c(O)c1 | -64.5% (inactive) | 
c1cnc2cc3c(cc2n1)C1CNCC3C1 | 93.2% (inactive) | 
CCC[C@@H]1C[C@@H](C(=O)N[C@@H]([C@H]2O[C@H](SC)[C@H](O)[C@@H](O)[C@H]2O)[C@@H](C)O)N(C)C1 | 44.2% (inactive) | 
COC(=O)C1=C(C)NC(C)=C(C(=O)OCCCN2CCC(c3ccccc3)(c3ccccc3)CC2)C1c1cccc([N+](=O)[O-])c1 (stereo unspecified) | 59.9% (inactive) | 
CN(C)c1ccc(O)c2c1C[C@H]1C[C@H]3[C@H](N(C)C)C(=O)C(C(N)=O)=C(O)[C@@]3(O)C(=O)C1=C2O |  | inactive and 31.6 µM (active)
NNc1nncc2ccccc12 |  | inactive
Cc1cccc(C#Cc2ccccc2)n1 |  | inactive
C[C@]12CCC(=O)C=C1CC[C@@H]1[C@H]2[C@@H](O)C[C@@]2(C)[C@H]1CC[C@]2(O)C(=O)CO | 63% (inactive) | 
